# According to PubChem BioAssay (Tox21):
# Unmarked numbers belong to inactive results. Records with an inconclusive call do not appear. A call without a number means that no potency is given here. Calls of active or inactive are those of the source. Unless noted, calls come from the whole dose curve; as a rule, active = well fitted curve in the direction sought with a large enough effect in the repeat runs; inconclusive = weak or mixed curves; inactive = no such curve, though single readings can be large; an effect the other way counts as inactive or inconclusive.
# How the values were obtained:
# [1] = target: Thyrotropin receptor (Homo sapiens) (UniProt P16473); assay: qHTS assay to identify small molecule agonists of the thyroid stimulating hormone receptor (TSHR) signaling pathway (AID 1224843; calls by dose curve; note: nearly all actives have a fitted effect of over 45% in size; note: potency is the fitted concentration of half-maximal effect)
# Thyrotropin receptor (Homo sapiens), sequence (P16473 whole entry, looked up): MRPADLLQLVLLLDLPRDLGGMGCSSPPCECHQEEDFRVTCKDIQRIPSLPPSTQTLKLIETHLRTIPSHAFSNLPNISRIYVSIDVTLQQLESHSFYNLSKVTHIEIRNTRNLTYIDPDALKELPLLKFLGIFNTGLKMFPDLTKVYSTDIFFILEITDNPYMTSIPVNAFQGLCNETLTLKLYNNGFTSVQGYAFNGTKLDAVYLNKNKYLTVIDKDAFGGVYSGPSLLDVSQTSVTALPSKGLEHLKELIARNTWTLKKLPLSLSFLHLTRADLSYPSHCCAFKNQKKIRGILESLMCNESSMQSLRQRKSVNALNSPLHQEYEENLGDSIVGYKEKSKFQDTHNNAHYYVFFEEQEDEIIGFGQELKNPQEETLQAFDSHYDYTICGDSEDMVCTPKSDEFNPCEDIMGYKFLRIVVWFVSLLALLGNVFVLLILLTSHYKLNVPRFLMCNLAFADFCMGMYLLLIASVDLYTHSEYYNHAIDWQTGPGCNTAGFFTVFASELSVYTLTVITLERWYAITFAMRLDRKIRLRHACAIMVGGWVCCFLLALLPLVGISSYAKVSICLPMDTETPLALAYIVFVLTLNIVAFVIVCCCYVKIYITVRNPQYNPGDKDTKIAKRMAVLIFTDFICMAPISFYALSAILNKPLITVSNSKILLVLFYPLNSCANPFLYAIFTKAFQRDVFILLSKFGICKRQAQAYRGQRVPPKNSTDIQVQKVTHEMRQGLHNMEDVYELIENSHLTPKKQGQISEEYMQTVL
# Procedure, shortened: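 Agonist activity read as cAMP rise via d2/cryptate HTRF competition, 1 h room-temperature detection, in HEK293 cells expressing TSHR. Fifteen-point titrations, each run in triplicate, with a 30 min room-temperature incubation beforehand.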
# [2] = qHTS assay to identify small molecule agonists of the hypoxia (HIF-1) signaling pathway - cell viability counter screen (AID 1224844; calls by dose curve; note: nearly all actives have a fitted effect of over 50% in size; note: potency is the fitted concentration of half-maximal effect)
# Procedure, shortened: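 Cytotoxicity measured by CellTiter-Glo ATP luminescence in the wells also read for beta-lactamase signal. Cells were HRE-bla ME-180 (2,000/well, 0.5% dialyzed FBS), exposed to compounds for 17 h at 37C.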
# [3] = qHTS assay to identify small molecule agonists of H2AX (AID 1224845; active = well fitted activation curve with a large enough effect in the signal ratio in the repeat runs, not every such curve was filed as active; the % refers to the signal ratio)
# Procedure, shortened: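 Phospho-H2AX Ser139 measured by HTRF (ex 320 nm; em 665 and 620 nm) after 24 hr antibody incubation. Compounds, 15 concentrations, 0.76% DMSO, were applied to CHO-K1 cells for 3hr at 37C before lysis.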
# [4] = qHTS assay to identify small molecule agonists of the hypoxia (HIF-1) signaling pathway (AID 1224846; active = well fitted activation curve with a large enough effect in the signal ratio in the repeat runs, not every such curve was filed as active; the % refers to the signal ratio)
# Procedure, shortened: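 Compounds added to ME-180 cells carrying hypoxia-response-element beta-lactamase reporter (0.5% dialyzed FBS, 5 h preplating), 17 h at 37C; agonist activity detected by CCF4-AM B/G FRET read-out.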
# [5] = qHTS assay to identify small molecule agonists of H2AX - cell viability counter screen (AID 1224847; calls by dose curve; note: nearly all actives have a fitted effect of over 30% in size; note: potency is the fitted concentration of half-maximal effect)
# Procedure, shortened: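 Read-out: CellTiter-Glo luminescence, 30 min RT. Cells: wild-type CHO-K1, 1000/well, 10% FBS, plated overnight at 37C. Treatment: 15 concentrations, 3 hr, 37C, 0.76% DMSO.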
# [6] = qHTS RealTime-Glo MT Cell Viability Assay in HepG2 cells - 24 hour (AID 1224867); note: nearly all actives have a fitted effect of over 50% in size; note: potency is the fitted concentration of half-maximal effect
# Procedure, shortened: (§1)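 Cell number in HepG2 cultures estimated from NanoLuc luminescence generated by metabolic reduction of a prosubstrate by living cells. The homogeneous, nonlytic format allowed repeated reads at 0, 8, 16, 24, 32 and 40 h of compound exposure.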
# [7] = qHTS RealTime-Glo MT Cell Viability Assay in HEK293 cells - 32 hour (AID 1224868); note: nearly all actives have a fitted effect of over 50% in size; note: potency is the fitted concentration of half-maximal effect
# Procedure, shortened: (§2)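 Homogeneous bioluminescent viability format in HEK293 cells (600 cells/well). Following 5 h at 37 C/5% CO2, 23 nL compound was pintooled; the signal was measured repeatedly during 40 h incubation.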
# [8] = A CellTox Green Cytotoxicity Assay to monitor cytotoxicity in HEK293 cells - 0 hour (AID 1224869); note: nearly all actives have a fitted effect of over 50% in size
# Procedure, shortened: (§3)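 Fluorescence from a DNA-binding dye excluded by viable cells was measured repeatedly in the same HEK293 wells (600 cells/well) during continuous compound exposure at 37 C. Each assay gives one read point: 0, 8, 16, 24, 32 or 40 h.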
# [9] = qHTS RealTime-Glo MT Cell Viability Assay in HepG2 cells - 40 hour (AID 1224870); note: nearly all actives have a fitted effect of over 50% in size; note: potency is the fitted concentration of half-maximal effect
# Procedure, shortened: (§4)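 Real-time viability: cells seeded at 600 per well together with NanoLuc and cell-permeant prosubstrate, compounds added after 5 h incubation. Luminescence tracked at 0, 8, 16, 24, 32 and 40 h of exposure.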
# [10] = qHTS RealTime-Glo MT Cell Viability Assay in HEK293 cells - 16 hour (AID 1224872); note: nearly all actives have a fitted effect of over 50% in size; note: potency is the fitted concentration of half-maximal effect
# Procedure, shortened: as §2
# [11] = qHTS RealTime-Glo MT Cell Viability Assay in HepG2 cells - 8 hour (AID 1224873); note: nearly all actives have a fitted effect of over 55% in size; note: potency is the fitted concentration of half-maximal effect
# Procedure, shortened: as §4
# [12] = qHTS RealTime-Glo MT Cell Viability Assay in HEK293 cells - 40 hour (AID 1224874); conditions: RealTime-Glo luminescence; max response: stronger effect = lower value; note: nearly all actives have a fitted effect of over 50% in size; note: potency is the fitted concentration of half-maximal effect
# Procedure, shortened: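 Luminescence, which tracks viable cell number through reduction of the prosubstrate to a NanoLuc substrate, was read over continuous 37 C culture. Cells (600/well) were premixed with reagent and rested 5 h before 23 nL of compound in DMSO was pinned.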
# [13] = A CellTox Green Cytotoxicity Assay to monitor cytotoxicity in HEK293 cells - 24 hour (AID 1224875); note: nearly all actives have a fitted effect of over 45% in size; note: potency is the fitted concentration of half-maximal effect
# Procedure, shortened: as §3
# [14] = A CellTox Green Cytotoxicity Assay to monitor cytotoxicity in HepG2 cells - 16 hour (AID 1224876); note: nearly all actives have a fitted effect of over 45% in size; note: potency is the fitted concentration of half-maximal effect
# Procedure, shortened: (§5)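 Real-time cytotoxicity: fluorescence of a cell-impermeant cyanine dye binding DNA of dead HepG2 cells, measured repeatedly (0–40 h) during compound exposure at 37 C. Cells seeded 600/well with reagent, dosed after 5 h.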
# [15] = qHTS RealTime-Glo MT Cell Viability Assay in HepG2 cells - 32 hour (AID 1224877); note: nearly all actives have a fitted effect of over 55% in size; note: potency is the fitted concentration of half-maximal effect
# Procedure, shortened: as §1
# [16] = A CellTox Green Cytotoxicity Assay to monitor cytotoxicity in HepG2 cells - 40 hour (AID 1224879); note: nearly all actives have a fitted effect of over 40% in size; note: potency is the fitted concentration of half-maximal effect
# Procedure, shortened: as §5
# [17] = A CellTox Green Cytotoxicity Assay to monitor cytotoxicity in HEK293 cells - 40 hour (AID 1224871); note: nearly all actives have a fitted effect of over 45% in size; note: potency is the fitted concentration of half-maximal effect
# Procedure, shortened: as §3
# [18] = A CellTox Green Cytotoxicity Assay to monitor cytotoxicity in HepG2 cells - 24 hour (AID 1224878); note: nearly all actives have a fitted effect of over 45% in size; note: potency is the fitted concentration of half-maximal effect
# Procedure, shortened: as §5
# [19] = qHTS assay to identify small molecule antagonists of the estrogen related receptor (ERR) signaling pathway from Tox21 library (AID 1224848); note: nearly all actives have a fitted effect of over 50% in size; note: potency is the fitted concentration of half-maximal effect
# Procedure, shortened: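 Luciferase luminescence (ONE-Glo, 30 min room temperature) was the read-out. Cells of the NTP-supplied ERR line, 2,000 per well, were given 6 h at 37 C before compound addition in DMSO and 18 h exposure at 37 C.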
# [20] = qHTS assay to identify small molecule agonists of the estrogen related receptor (ERR) signaling pathway from Tox21 library (AID 1224849; calls by dose curve; note: nearly all actives have a fitted effect of over 15% in size); conditions: ERR reporter cell line, ONE-Glo luciferase, 18 h; at 92.4 µM (top of the series) unless noted
# Procedure, shortened: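 Luminescent agonist read-out (One-Glo, 30-minute room-temperature incubation) following 18-hour compound treatment at 37 C of the ERR cell line, which had been plated 6 hours before dosing.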
smiles,measurement,setting,value
COc1ccccc1N1CCN(CCCCNC(=O)c2ccc(-c3ccc(C(C)=O)cc3)cc2)CC1,Potency,[1],inactive
same,Potency,[2],inactive
same,Potency,[3],inactive
same,outcome,[4],inactive
same,Potency,[5],inactive
same,Potency,[6],inactive
same,Potency,[7],1.51 µM (active)
same,Potency,[8],inactive
same,Potency,[9],inactive
same,Potency,[10],1.9 µM (active)
same,Potency,[11],inactive
same,Potency,[12],1.9 µM (active)
same,Potency,[13],inactive
same,Potency,[14],inactive
same,Potency,[15],inactive
same,Potency,[16],26.8 µM (active)
CCOC(=O)c1ccc(OCCN2C[C@H](O)[C@@H](O)[C@H](O)[C@H]2CO)cc1,Potency,[1],inactive
same,Potency,[2],inactive
same,Potency,[3],inactive
same,outcome,[4],inactive
same,Potency,[5],inactive
same,Potency,[6],inactive
same,Potency,[7],inactive
same,Potency,[8],inactive
same,Potency,[9],inactive
same,Potency,[17],inactive
same,Potency,[10],inactive
same,Potency,[11],inactive
same,max response,[12],1.01%
same,Potency,[13],inactive
same,Potency,[14],inactive
same,Potency,[15],inactive
same,Potency,[18],inactive
same,Potency,[16],inactive
O=C(OC(=O)c1ccccc1)c1ccccc1,Potency,[1],inactive
same,Potency,[2],inactive
same,Potency,[3],inactive
same,outcome,[4],inactive
same,Potency,[5],inactive
same,Potency,[6],inactive
same,Potency,[7],inactive
same,Potency,[8],inactive
same,Potency,[9],inactive
same,Potency,[10],inactive
same,Potency,[11],inactive
same,max response,[12],6.21%
same,Potency,[13],inactive
same,Potency,[14],inactive
same,Potency,[15],inactive
same,Potency,[18],inactive
same,Potency,[16],inactive
CCCCC(CC)COP(=O)(O)O (centres undefined),Potency,[1],inactive
same,Potency,[2],12.5 µM (active)
same,Potency,[3],inactive
same,outcome,[4],inactive
same,Potency,[5],inactive
same,Potency,[6],inactive
same,Potency,[8],inactive
same,Potency,[9],inactive
same,Potency,[10],inactive
same,Potency,[11],inactive
same,Potency,[14],inactive
same,Potency,[15],inactive
same,Potency,[18],inactive
same,Potency,[16],inactive
Cc1ccc(CO)cc1,Potency,[1],inactive
same,Potency,[2],inactive
same,Potency,[3],inactive
same,outcome,[4],inactive
same,Potency,[5],inactive
same,Potency,[6],inactive
same,Potency,[7],inactive
same,Potency,[8],inactive
same,Potency,[9],inactive
same,Potency,[17],inactive
same,Potency,[10],inactive
same,Potency,[11],inactive
same,max response,[12],18.5%
same,Potency,[13],inactive
same,Potency,[14],inactive
same,Potency,[15],inactive
same,Potency,[18],inactive
same,Potency,[16],inactive
CCC1NC(=O)c2cc(S(N)(=O)=O)c(Cl)cc2N1 (centres undefined),Potency,[1],inactive
same,Potency,[2],inactive
same,Potency,[3],inactive
same,outcome,[4],inactive
same,Potency,[5],inactive
same,Potency,[6],inactive
same,Potency,[7],inactive
same,Potency,[8],inactive
same,Potency,[9],inactive
same,Potency,[10],inactive
same,Potency,[11],inactive
same,max response,[12],6.45%
same,Potency,[13],inactive
same,Potency,[14],inactive
same,Potency,[15],inactive
same,Potency,[18],inactive
same,Potency,[16],inactive
CCCCN1CCCC1C(=O)Nc1c(C)cc(C)cc1C (centres undefined),Potency,[1],inactive
same,Potency,[2],inactive
same,Potency,[3],inactive
same,outcome,[4],inactive
same,Potency,[5],inactive
same,Potency,[6],inactive
same,Potency,[8],inactive
same,Potency,[9],inactive
same,Potency,[17],16.9 µM (active)
same,Potency,[11],inactive
same,Potency,[13],15.1 µM (active)
same,Potency,[15],inactive
CN(C)CCN1C(=O)c2ccccc2N(C)c2ccccc21,Potency,[1],inactive
same,Potency,[2],inactive
same,Potency,[3],inactive
same,outcome,[4],inactive
same,Potency,[5],inactive
same,Potency,[6],inactive
same,Potency,[7],inactive
same,Potency,[8],inactive
same,Potency,[9],inactive
same,Potency,[17],inactive
same,Potency,[10],inactive
same,Potency,[11],inactive
same,max response,[12],-6.83%
same,Potency,[13],inactive
same,Potency,[14],inactive
same,Potency,[15],inactive
same,Potency,[18],inactive
same,Potency,[16],inactive
OCCN1CCN(CCCN2c3ccccc3Sc3ccc(Cl)cc32)CC1,Potency,[1],inactive
same,Potency,[2],15.1 µM (active)
same,Potency,[3],inactive
same,Potency,[19],29.8 µM (active)
same,"activity change, positive = activation",[20],-48% [at 42.5 µM]
same,Potency,[6],23.9 µM (active)
same,Potency,[7],23.9 µM (active)
same,Potency,[8],inactive
same,Potency,[9],23.9 µM (active)
same,Potency,[10],23.9 µM (active)
same,Potency,[11],23.9 µM (active)
same,Potency,[12],23.9 µM (active)
same,Potency,[14],21.3 µM (active)
same,Potency,[15],23.9 µM (active)
same,Potency,[18],15.1 µM (active)
same,Potency,[16],19 µM (active)
O=C1c2ccccc2C(=O)C1c1ccc(Br)cc1,Potency,[1],inactive
same,Potency,[2],inactive
same,outcome,[4],inactive
same,Potency,[5],inactive
same,Potency,[19],inactive
same,"activity change, positive = activation",[20],99.8% [at 42.5 µM] (active)
same,Potency,[6],inactive
same,Potency,[7],inactive
same,Potency,[8],inactive
same,Potency,[9],inactive
same,Potency,[10],inactive
same,Potency,[11],inactive
same,max response,[12],-7.99%
same,Potency,[13],inactive
same,Potency,[14],inactive
same,Potency,[15],inactive
same,Potency,[18],inactive
same,Potency,[16],inactive
CS(=O)(=O)c1ccc(-c2cn3ccccc3n2)cc1,Potency,[1],inactive
same,Potency,[2],23.9 µM (active)
same,outcome,[4],inactive
same,Potency,[5],31 µM (active)
same,Potency,[19],inactive
same,Potency,[8],inactive
same,Potency,[9],inactive
same,Potency,[17],inactive
same,Potency,[10],inactive
same,Potency,[13],inactive
same,Potency,[14],inactive
same,Potency,[15],inactive
CCOC(=O)OC(C)OC(=O)[C@@H]1N2C(=O)[C@@H](NC(=O)[C@H](N)c3ccccc3)[C@H]2SC1(C)C (some centres undefined),Potency,[1],inactive
same,Potency,[2],inactive
same,Potency,[3],inactive
same,Potency,[5],inactive
same,Potency,[6],inactive
same,Potency,[7],inactive
same,Potency,[8],inactive
same,Potency,[9],inactive
same,Potency,[17],inactive
same,Potency,[10],inactive
same,Potency,[11],inactive
same,max response,[12],-0.757%
same,Potency,[13],inactive
same,Potency,[14],inactive
same,Potency,[15],inactive
same,Potency,[18],inactive
same,Potency,[16],inactive
CCCCCCCCCI,Potency,[1],24.8 µM (active)
same,Potency,[2],inactive
same,outcome,[4],inactive
same,Potency,[5],inactive
same,Potency,[19],inactive
same,"activity change, positive = activation",[20],3.18%
same,Potency,[7],inactive
same,Potency,[8],inactive
same,Potency,[9],25 µM (active)
same,Potency,[17],inactive
same,Potency,[10],inactive
same,Potency,[11],inactive
same,max response,[12],-1.11%
same,Potency,[13],inactive
same,Potency,[14],inactive
same,Potency,[15],35.3 µM (active)
same,Potency,[18],inactive
same,Potency,[16],inactive
CC1CC(OC(=O)C(O)c2ccccc2)CC(C)(C)N1C (centres undefined),Potency,[1],inactive
same,Potency,[2],inactive
same,Potency,[3],inactive
same,Potency,[5],inactive
same,Potency,[19],inactive
same,"activity change, positive = activation",[20],-3.41% [at 42.5 µM]
same,Potency,[6],inactive
same,Potency,[7],inactive
same,Potency,[8],inactive
same,Potency,[9],inactive
same,Potency,[17],inactive
same,Potency,[10],inactive
same,Potency,[11],inactive
same,max response,[12],0.136%
same,Potency,[13],inactive
same,Potency,[15],inactive
same,Potency,[18],inactive
same,Potency,[16],inactive
